# Laboratory results reported in the supplement of paper PMC4466140.
# B1: unnamed (peptide)
# chain: YRRKSIPFAPHQITA
# B2: unnamed (peptide)
# chain: KLSRGRYGLPLSSRP
# Key:
# Assay in all cases: SPOT peptide array binding signal intensity (averaged, normalized) (arbitrary units (background-subtracted, floor 0; scale differs between SH3 domains)); higher = stronger binding of the SH3 domain to the peptide
# AgAbp1 = target: AgAbp1
# Description: (§1)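 GST-tagged SH3 domains from S. cerevisiae (Sc), A. gossypii (Ag), C. albicans (Ca) and S. pombe (Sp) were incubated at 10 ug/ml overnight at 4 C on cellulose SPOT membranes carrying 292 synthetic 15-mer peptides mined from the S. cerevisiae proteome (cysteines replaced by serines). Binding was detected with anti-GST antibody, HRP secondary and chemiluminescence, quantified with Genespotter, and reported as normalized spot intensities averaged over biological replicates.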
# AgBbc1 = target: AgBbc1
# Description: as §1
# AgBem1-D1 = target: AgBem1-D1
# Description: as §1
# AgBzz1-D1 = target: AgBzz1-D1
# Description: as §1
# AgBzz1-D2 = target: AgBzz1-D2
# Description: as §1
# AgCyk3 = target: AgCyk3
# Description: as §1
# AgFus1 = target: AgFus1
# Description: as §1
# AgHof1 = target: AgHof1
# Description: as §1
# AgHse1 = target: AgHse1
# Description: as §1
# AgLsb1 = target: AgLsb1
# Description: as §1
# AgLsb4 = target: AgLsb4
# Description: as §1
# AgMyo5 = target: AgMyo5
# Description: as §1
# AgNbp2 = target: AgNbp2
# Description: as §1
# AgRvs167 = target: AgRvs167
# Description: as §1
# AgSho1 = target: AgSho1
# Description: as §1
# AgSla1-D1-D2 = target: AgSla1-D1-D2
# Description: as §1
# AgSla1-D3 = target: AgSla1-D3
# Description: as §1
# CaAbp1-D1 = target: CaAbp1-D1
# Description: as §1
# CaAbp1-D2 = target: CaAbp1-D2
# Description: as §1
# CaBbc1 = target: CaBbc1
# Description: as §1
# CaBem1-D1 = target: CaBem1-D1
# Description: as §1
# CaBzz1-D1 = target: CaBzz1-D1
# Description: as §1
# CaBzz1-D2 = target: CaBzz1-D2
# Description: as §1
# CaCyk3 = target: CaCyk3
# Description: as §1
# CaFus1 = target: CaFus1
# Description: as §1
# CaHof1 = target: CaHof1
# Description: as §1
# CaHse1 = target: CaHse1
# Description: as §1
# CaLsb1 = target: CaLsb1
# Description: as §1
# CaLsb4 = target: CaLsb4
# Description: as §1
# CaMyo5 = target: CaMyo5
# Description: as §1
# CaNbp2 = target: CaNbp2
# Description: as §1
# CaRvs167 = target: CaRvs167
# Description: as §1
# CaRvs167-3 = target: CaRvs167-3
# Description: as §1
# CaSho1 = target: CaSho1
# Description: as §1
# CaSla1-D1-D2 = target: CaSla1-D1-D2
# Description: as §1
# CaSla1-D3 = target: CaSla1-D3
# Description: as §1
# ScAbp1 = target: ScAbp1
# Description: as §1
# ScBbc1 = target: ScBbc1
# Description: as §1
# ScBem1-D1 = target: ScBem1-D1
# Description: as §1
# ScBzz1-D1 = target: ScBzz1-D1
# Description: as §1
# ScBzz1-D2 = target: ScBzz1-D2
# Description: as §1
# ScCyk3 = target: ScCyk3
# Description: as §1
# ScFus1 = target: ScFus1
# Description: as §1
# ScHof1 = target: ScHof1
# Description: as §1
# ScHse1 = target: ScHse1
# Description: as §1
# ScLsb1 = target: ScLsb1
# Description: as §1
# ScLsb2 = target: ScLsb2
# Description: as §1
# ScLsb3 = target: ScLsb3
# Description: as §1
# ScLsb4 = target: ScLsb4
# Description: as §1
# ScMyo3 = target: ScMyo3
# Description: as §1
# ScMyo5 = target: ScMyo5
# Description: as §1
# ScNbp2 = target: ScNbp2
# Description: as §1
# ScPex13 = target: ScPex13
# Description: as §1
# ScRvs167 = target: ScRvs167
# Description: as §1
# ScSho1 = target: ScSho1
# Description: as §1
# ScSla1-D1-D2 = target: ScSla1-D1-D2
# Description: as §1
# ScSla1-D3 = target: ScSla1-D3
# Description: as §1
# SpAbp1-D1 = target: SpAbp1-D1
# Description: as §1
# SpBbc1 = target: SpBbc1
# Description: as §1
# SpBzz1-D1 = target: SpBzz1-D1
# Description: as §1
# SpBzz1-D2 = target: SpBzz1-D2
# Description: as §1
# SpCyk3 = target: SpCyk3
# Description: as §1
# SpHof1 = target: SpHof1
# Description: as §1
# SpHof1-2 = target: SpHof1-2
# Description: as §1
# SpHof1-3 = target: SpHof1-3
# Description: as §1
# SpHse1 = target: SpHse1
# Description: as §1
# SpLsb1 = target: SpLsb1
# Description: as §1
# SpLsb4 = target: SpLsb4
# Description: as §1
# SpMyo1 = target: SpMyo1
# Description: as §1
# SpNbp2 = target: SpNbp2
# Description: as §1
# SpPex13 = target: SpPex13
# Description: as §1
# SpRvs167 = target: SpRvs167
# Description: as §1
# SpSla1-D1-D2 = target: SpSla1-D1-D2
# Description: as §1
# SpSla1-D3 = target: SpSla1-D3
# Description: as §1
binder,measurement,setting,value
B1,SPOT peptide array binding signal intensity,AgAbp1,34
same,SPOT peptide array binding signal intensity,AgBbc1,11.5
same,SPOT peptide array binding signal intensity,AgBem1-D1,21.5
same,SPOT peptide array binding signal intensity,AgBzz1-D1,99.5
same,SPOT peptide array binding signal intensity,AgBzz1-D2,34
same,SPOT peptide array binding signal intensity,AgCyk3,1
same,SPOT peptide array binding signal intensity,AgFus1,131
same,SPOT peptide array binding signal intensity,AgHof1,5.5
same,SPOT peptide array binding signal intensity,AgHse1,162
same,SPOT peptide array binding signal intensity,AgLsb1,25.8
same,SPOT peptide array binding signal intensity,AgLsb4,24
same,SPOT peptide array binding signal intensity,AgMyo5,≤ 0
same,SPOT peptide array binding signal intensity,AgNbp2,62.5
same,SPOT peptide array binding signal intensity,AgRvs167,3.67
same,SPOT peptide array binding signal intensity,AgSho1,16.5
same,SPOT peptide array binding signal intensity,AgSla1-D1-D2,39
same,SPOT peptide array binding signal intensity,AgSla1-D3,2.5
same,SPOT peptide array binding signal intensity,CaAbp1-D1,187
same,SPOT peptide array binding signal intensity,CaAbp1-D2,116
same,SPOT peptide array binding signal intensity,CaBbc1,41.5
same,SPOT peptide array binding signal intensity,CaBem1-D1,24
same,SPOT peptide array binding signal intensity,CaBzz1-D1,182
same,SPOT peptide array binding signal intensity,CaBzz1-D2,148
same,SPOT peptide array binding signal intensity,CaCyk3,6
same,SPOT peptide array binding signal intensity,CaFus1,159
same,SPOT peptide array binding signal intensity,CaHof1,2
same,SPOT peptide array binding signal intensity,CaHse1,16.8
same,SPOT peptide array binding signal intensity,CaLsb1,3
same,SPOT peptide array binding signal intensity,CaLsb4,13
same,SPOT peptide array binding signal intensity,CaMyo5,0.5
same,SPOT peptide array binding signal intensity,CaNbp2,161
same,SPOT peptide array binding signal intensity,CaRvs167,15.7
same,SPOT peptide array binding signal intensity,CaRvs167-3,18.5
same,SPOT peptide array binding signal intensity,CaSho1,70
same,SPOT peptide array binding signal intensity,CaSla1-D1-D2,118
same,SPOT peptide array binding signal intensity,CaSla1-D3,2.5
same,SPOT peptide array binding signal intensity,ScAbp1,53
same,SPOT peptide array binding signal intensity,ScBbc1,9.25
same,SPOT peptide array binding signal intensity,ScBem1-D1,29.5
same,SPOT peptide array binding signal intensity,ScBzz1-D1,66
same,SPOT peptide array binding signal intensity,ScBzz1-D2,90
same,SPOT peptide array binding signal intensity,ScCyk3,10
same,SPOT peptide array binding signal intensity,ScFus1,89
same,SPOT peptide array binding signal intensity,ScHof1,3.5
same,SPOT peptide array binding signal intensity,ScHse1,380
same,SPOT peptide array binding signal intensity,ScLsb1,0.25
same,SPOT peptide array binding signal intensity,ScLsb2,25
same,SPOT peptide array binding signal intensity,ScLsb3,20
same,SPOT peptide array binding signal intensity,ScLsb4,6
same,SPOT peptide array binding signal intensity,ScMyo3,0.5
same,SPOT peptide array binding signal intensity,ScMyo5,6
same,SPOT peptide array binding signal intensity,ScNbp2,160
same,SPOT peptide array binding signal intensity,ScPex13,185
same,SPOT peptide array binding signal intensity,ScRvs167,33.3
same,SPOT peptide array binding signal intensity,ScSho1,145
same,SPOT peptide array binding signal intensity,ScSla1-D1-D2,166
same,SPOT peptide array binding signal intensity,ScSla1-D3,4.25
same,SPOT peptide array binding signal intensity,SpAbp1-D1,99
same,SPOT peptide array binding signal intensity,SpBbc1,2
same,SPOT peptide array binding signal intensity,SpBzz1-D1,189
B2,SPOT peptide array binding signal intensity,AgAbp1,34
same,SPOT peptide array binding signal intensity,AgBbc1,30
same,SPOT peptide array binding signal intensity,AgBem1-D1,37
same,SPOT peptide array binding signal intensity,AgBzz1-D1,59
same,SPOT peptide array binding signal intensity,AgBzz1-D2,55.5
same,SPOT peptide array binding signal intensity,AgCyk3,7.5
same,SPOT peptide array binding signal intensity,AgFus1,65
same,SPOT peptide array binding signal intensity,AgHof1,20.5
same,SPOT peptide array binding signal intensity,AgHse1,187
same,SPOT peptide array binding signal intensity,AgLsb1,63
same,SPOT peptide array binding signal intensity,AgLsb4,29
same,SPOT peptide array binding signal intensity,AgMyo5,≤ 0
same,SPOT peptide array binding signal intensity,AgNbp2,39
same,SPOT peptide array binding signal intensity,AgRvs167,4.33
same,SPOT peptide array binding signal intensity,AgSho1,6
same,SPOT peptide array binding signal intensity,AgSla1-D1-D2,41
same,SPOT peptide array binding signal intensity,AgSla1-D3,3.75
same,SPOT peptide array binding signal intensity,CaAbp1-D1,380
same,SPOT peptide array binding signal intensity,CaAbp1-D2,273
same,SPOT peptide array binding signal intensity,CaBbc1,101
same,SPOT peptide array binding signal intensity,CaBem1-D1,19
same,SPOT peptide array binding signal intensity,CaBzz1-D1,146
same,SPOT peptide array binding signal intensity,CaBzz1-D2,100
same,SPOT peptide array binding signal intensity,CaCyk3,6.5
same,SPOT peptide array binding signal intensity,CaFus1,86
same,SPOT peptide array binding signal intensity,CaHof1,0.5
same,SPOT peptide array binding signal intensity,CaHse1,2
same,SPOT peptide array binding signal intensity,CaLsb1,1.5
same,SPOT peptide array binding signal intensity,CaLsb4,37
same,SPOT peptide array binding signal intensity,CaMyo5,2
same,SPOT peptide array binding signal intensity,CaNbp2,110
same,SPOT peptide array binding signal intensity,CaRvs167,6.5
same,SPOT peptide array binding signal intensity,CaRvs167-3,13.5
same,SPOT peptide array binding signal intensity,CaSho1,59.5
same,SPOT peptide array binding signal intensity,CaSla1-D1-D2,≤ 0
same,SPOT peptide array binding signal intensity,CaSla1-D3,0.25
same,SPOT peptide array binding signal intensity,ScAbp1,24
same,SPOT peptide array binding signal intensity,ScBbc1,8.5
same,SPOT peptide array binding signal intensity,ScBem1-D1,14
same,SPOT peptide array binding signal intensity,ScBzz1-D1,21
same,SPOT peptide array binding signal intensity,ScBzz1-D2,20
same,SPOT peptide array binding signal intensity,ScCyk3,59
same,SPOT peptide array binding signal intensity,ScFus1,102
same,SPOT peptide array binding signal intensity,ScHof1,≤ 0
same,SPOT peptide array binding signal intensity,ScHse1,754
same,SPOT peptide array binding signal intensity,ScLsb1,89
same,SPOT peptide array binding signal intensity,ScLsb2,7
same,SPOT peptide array binding signal intensity,ScLsb3,16
same,SPOT peptide array binding signal intensity,ScLsb4,15
same,SPOT peptide array binding signal intensity,ScMyo3,6
same,SPOT peptide array binding signal intensity,ScMyo5,8.5
same,SPOT peptide array binding signal intensity,ScNbp2,86.5
same,SPOT peptide array binding signal intensity,ScPex13,7.25
same,SPOT peptide array binding signal intensity,ScRvs167,12.8
same,SPOT peptide array binding signal intensity,ScSho1,112
same,SPOT peptide array binding signal intensity,ScSla1-D1-D2,91.5
same,SPOT peptide array binding signal intensity,ScSla1-D3,2
same,SPOT peptide array binding signal intensity,SpAbp1-D1,146
same,SPOT peptide array binding signal intensity,SpBbc1,2
same,SPOT peptide array binding signal intensity,SpBzz1-D1,163
same,SPOT peptide array binding signal intensity,SpBzz1-D2,≤ 0
same,SPOT peptide array binding signal intensity,SpCyk3,6.5
same,SPOT peptide array binding signal intensity,SpHof1,88.8
same,SPOT peptide array binding signal intensity,SpHof1-2,10.5
same,SPOT peptide array binding signal intensity,SpHof1-3,326
same,SPOT peptide array binding signal intensity,SpHse1,150
same,SPOT peptide array binding signal intensity,SpLsb1,110
same,SPOT peptide array binding signal intensity,SpLsb4,48.5
same,SPOT peptide array binding signal intensity,SpMyo1,2
same,SPOT peptide array binding signal intensity,SpNbp2,38
same,SPOT peptide array binding signal intensity,SpPex13,1
same,SPOT peptide array binding signal intensity,SpRvs167,4.33
same,SPOT peptide array binding signal intensity,SpSla1-D1-D2,≤ 0
same,SPOT peptide array binding signal intensity,SpSla1-D3,≤ 0
